{
  "source": "PubChem BioAssay AID743143",
  "about": "(Broad Institute, 2013)",
  "note": "Potency and affinity values are given separately. Unmarked numbers belong to inactive results.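 The calls were made as follows: active = falling signal curve whose fitted half-maximal dose lies at or below the top valid tested dose; inconclusive = flat fit showing 30 to 70% loss, or poor fit; inactive = rising signal, flat within 30%, or half-maximal dose above top.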",
  "data": [
    {"experiment": "viability reduction in hepatoma cells – cell-based, ATP luminescence, dry powder, Set4, cytotoxicity control, dose response (AID 743143)", "settings": "HepG2 viability, CellTiter-Glo ATP luminescence, 72 h; series mostly up to 26 µM; activity change, negative = cytotoxicity: at the top concentration", "units": {"activity change, negative = cytotoxicity": "%"}, "values": [
      {"smiles": "C[C@@H](NC(=O)CCNC(=O)c1ccc(Cl)cc1)c1ccccc1", "activity change, negative = cytotoxicity": -1.89},
      {"smiles": "O=C(CCCNC(=O)c1ccc(C(F)(F)F)cc1)N[C@@H]1CCCc2ccccc21", "activity change, negative = cytotoxicity": -4.36},
      {"smiles": "O=C(CCNC(=O)c1ccccc1)N[C@@H]1CCCc2ccccc21", "activity change, negative = cytotoxicity": 5.01},
      {"smiles": "O=C(CCNC(=O)c1ccc(Cl)cc1)N[C@@H]1CCCc2ccccc21", "activity change, negative = cytotoxicity": -3.06},
      {"smiles": "O=C(CNC(=O)c1ccc(Cl)cc1)N[C@@H]1CCCc2ccccc21", "activity change, negative = cytotoxicity": 1.92},
      {"smiles": "COc1ccccc1C(C)NC(=O)CCNC(=O)c1ccc(Cl)cc1", "note": "(stereo not given)", "activity change, negative = cytotoxicity": 17.3},
      {"smiles": "CC(NC(=O)C1CCCN(C(=O)c2ccc(Cl)cc2)C1)c1ccccc1", "note": "(stereo not given)", "activity change, negative = cytotoxicity": 1.33},
      {"smiles": "O=C(CCCNC(=O)c1ccc(OC(F)(F)F)cc1)N[C@@H]1CCCc2ccccc21", "activity change, negative = cytotoxicity": -5.35},
      {"smiles": "CC(CC(=O)N(C)C1CCCc2ccccc21)NC(=O)c1ccccc1", "note": "(stereo not given)", "activity change, negative = cytotoxicity": -9.54},
      {"smiles": "CC(c1ccccc1)N(C)C(=O)CCNC(=O)c1ccc(Cl)cc1", "note": "(stereo not given)", "activity change, negative = cytotoxicity": 20.6},
      {"smiles": "O=C(NC1CCOc2ccccc21)C1CCCN(C(=O)c2ccc(Cl)cc2)C1", "note": "(stereo not given)", "activity change, negative = cytotoxicity": -10.2},
      {"smiles": "CC(C)(C)OC(=O)NCCC(=O)N[C@@H]1CCCc2ccccc21", "activity change, negative = cytotoxicity": 30.2},
      {"smiles": "O=C(CCNC(=O)c1ccc(C(F)(F)F)cc1)N[C@@H]1CCCc2ccccc21", "activity change, negative = cytotoxicity": -0.327},
      {"smiles": "Cc1ccc(C(=O)NCCC(=O)N[C@@H]2CCCc3ccccc32)cc1", "activity change, negative = cytotoxicity": -0.842},
      {"smiles": "N#Cc1ccc(C(=O)NCCC(=O)N[C@@H]2CCCc3ccccc32)cc1", "activity change, negative = cytotoxicity": -2.19},
      {"smiles": "O=C(CCNC(=O)c1ccccc1Cl)NC1CCCc2ccccc21", "note": "(stereo not given)", "activity change, negative = cytotoxicity": -8.4},
      {"smiles": "CC(CC(=O)NC1CCCc2ccccc21)NC(=O)c1ccccc1", "note": "(stereo not given)", "activity change, negative = cytotoxicity": -8.93},
      {"smiles": "O=C(CNC(=O)c1ccc(OC(F)(F)F)cc1)N[C@@H]1CCCc2ccccc21", "activity change, negative = cytotoxicity": 11.1},
      {"smiles": "O=C(CCCNC(=O)c1ccc(Cl)cc1)N[C@@H]1CCCc2ccccc21", "activity change, negative = cytotoxicity": 0.579},
      {"smiles": "Cc1cccc(C(=O)NCCC(=O)NC2CCCc3ccccc32)c1", "note": "(stereo not given)", "activity change, negative = cytotoxicity": 10.8},
      {"smiles": "O=C(CCNC(=O)c1ccc(OC(F)(F)F)cc1)N[C@@H]1CCCc2ccccc21", "activity change, negative = cytotoxicity": -18.2},
      {"smiles": "O=C(Cc1ccc(Cl)cc1)NCCC(=O)N[C@@H]1CCCc2ccccc21", "activity change, negative = cytotoxicity": 7.64},
      {"smiles": "CC(=O)NCCC(=O)N[C@@H]1CCCc2ccccc21", "activity change, negative = cytotoxicity": -4.47},
      {"smiles": "COc1ccccc1C(=O)NCCC(=O)NC1CCCc2ccccc21", "note": "(stereo not given)", "activity change, negative = cytotoxicity": 15.7},
      {"smiles": "O=C(CCNC(=O)c1ccc2c(c1)OC(F)(F)O2)N[C@@H]1CCCc2ccccc21", "activity change, negative = cytotoxicity": -0.347},
      {"smiles": "O=C(CCNC(=O)c1cccc(Cl)c1)N[C@@H]1CCCc2ccccc21", "activity change, negative = cytotoxicity": 0.415},
      {"smiles": "O=C(CCNC(=O)c1ccc(Cl)cc1)N[C@H]1CCCc2ccccc21", "activity change, negative = cytotoxicity": -7.67},
      {"smiles": "O=C(CNC(=O)c1ccc(C(F)(F)F)cc1)N[C@@H]1CCCc2ccccc21", "activity change, negative = cytotoxicity": 18.8},
      {"smiles": "O=C(CCNC(=O)c1ccc(Cl)cc1)NC1CCCCC1", "activity change, negative = cytotoxicity": 8.22},
      {"smiles": "O=C(CCNC(=O)c1ccc(Cl)cc1)NC1CCCc2ccccc21", "note": "(stereo not given)", "activity change, negative = cytotoxicity": -25.1},
      {"smiles": "NCCC(=O)N[C@@H]1CCCc2ccccc21", "activity change, negative = cytotoxicity": 18.8},
      {"smiles": "CC(NC(=O)CCNC(=O)c1ccc(Cl)cc1)c1ccc2c(c1)OCO2", "note": "(stereo not given)", "activity change, negative = cytotoxicity": 1.46},
      {"smiles": "CC(NC(=O)CCNC(=O)c1ccc(Cl)cc1)c1ccc(F)cc1", "note": "(stereo not given)", "activity change, negative = cytotoxicity": -1.19},
      {"smiles": "O=C(CCNC(=O)c1ccc(Cl)cc1)N[C@@H]1CCc2ccccc21", "activity change, negative = cytotoxicity": 10.8},
      {"smiles": "O=C(CCNC(=O)c1ccc(F)cc1)N[C@@H]1CCCc2ccccc21", "activity change, negative = cytotoxicity": 10.7},
      {"smiles": "O=C(NC1CCc2ccccc21)C1CCCN(C(=O)c2ccc(Cl)cc2)C1", "note": "(stereo not given)", "activity change, negative = cytotoxicity": -6.73},
      {"smiles": "COc1ccc(C(=O)NCCC(=O)N[C@@H]2CCCc3ccccc32)cc1", "activity change, negative = cytotoxicity": -11.5},
      {"smiles": "O=C(CCNC(=O)c1ccc(Cl)c(Cl)c1)N[C@@H]1CCCc2ccccc21", "activity change, negative = cytotoxicity": -13.4},
      {"smiles": "CC(C)(C)OC(=O)NCCC(=O)N[C@H]1CCCc2ccccc21", "activity change, negative = cytotoxicity": -10},
      {"smiles": "CN(C(=O)CCNC(=O)c1ccc(F)cc1F)C1CCCc2ccccc21", "note": "(stereo not given)", "activity change, negative = cytotoxicity": 17.2}
    ]}
  ]
}
